Experiment [1] has as its target Rap guanine nucleotide exchange factor 3 (Homo sapiens) (UniProt O95398). In words: Confirmatory qHTS for antagonist of cAMP-regulated guanine nucleotide exchange factor 3 (EPAC1) (AID 1645880).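 For activity, negative = inhibition: plate controls were DMSO only for no effect and full effect of the ATA control for full effect.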 Note: nearly all actives have a fitted effect of over 55% in size. Note: potency is the fitted concentration of half-maximal effect. The following applies: EPAC1 Rap1B-BODIPY-GDP exchange, fluorescence; activity, negative = inhibition: at 115 µM (top of the series). An outline of the steps:
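Released BODIPY-GDP fluoresces less than Rap1-bound BODIPY-GDP; the signal is followed at 480/540 nm at 5-min intervals over 30 min, after 5 min at room temperature. Reactions contain 100 nM EPAC1, 250 nM RAP1B-BODIPY-GDP and 50 uM GDP; results are normalized to ATA and DMSO.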

For experiment [2] the target is unchanged. In words: Confirmatory qHTS for agonist of cAMP-regulated guanine nucleotide exchange factor 3 (EPAC1) (AID 1645881).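 For activation: EPAC1 catalysed release of BODIPY-GDP from Rap1B seen as fluorescence loss; 100% = effect of cAMP agonist control.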 Note: nearly all actives have a fitted effect of over 75% in size. Note: potency is the fitted concentration of half-maximal effect. A general note: Quantitative high-throughput screening tests each substance at several concentrations.
Experiment [3] has as its target Rap guanine nucleotide exchange factor 4 (Homo sapiens) (UniProt Q8WZA2). As to the kind of experiment: Confirmatory qHTS for agonist of cAMP-regulated guanine nucleotide exchange factor 4 (EPAC2) (AID 1645884). For activation: % is set by controls: 0 for no effect and ±100 for the full control effect.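 Note: nucleotide exchange releases bodipy-GDP from Rap1 and this lowers its fluorescence; nearly all actives have a fitted effect of over 65% in size.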 Note: potency is the fitted concentration of half-maximal effect.
The target of experiment [4] is Rap guanine nucleotide exchange factor 3 (Homo sapiens) (UniProt O95398). In words: Counterscreen qHTS for antagonist of cAMP-regulated guanine nucleotide exchange factor 3 (EPAC1) (AID 1645888). For activity change, negative = inhibition: % of control where 0% means no effect. Note: potency is the fitted concentration of half-maximal effect. An outline of the steps:
(§1)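 Measured: fluorescence of BODIPY-GDP bound to Rap1B, which falls as exchange proceeds. Conditions include 50 uM competing GDP, 5 and 30 min reads, and a later cAMP challenge for antagonist detection.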

Experiment [5] shares this target. As to the kind of experiment: Counterscreen qHTS for agonist of cAMP-regulated guanine nucleotide exchange factor 3 (EPAC1) (AID 1645889). For activation: % of control where 0% means no effect. Note: nearly all actives have a fitted effect of over 40% in size. Note: potency is the fitted concentration of half-maximal effect. The gist of the method: as §1
A general note: Counterscreens check selectivity or assay interference.

A short description of experiment [6]: AP1 Signaling Pathway (AID 357; active = well fitted curve in either direction with a large enough effect, not every such curve was filed as active; note: % is set by controls: 0 for no effect and ±100 for the full control effect). Conditions: ME-180 (cervical carcinoma) AP-1-bla reporter, EGF-induced, beta-lactamase ratio, 5 h; at 7.69 µM (top of the series) unless noted. An outline of the steps:
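ME-180 cells with beta-lactamase reporter under AP-1 response element, stimulated with EC50 EGF; compounds tested in titration series, 5 h at 37 °C. CCF4 substrate added 2.5 h at room temperature; 460/530 nm emission ratio gave %activity and AC50.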

Experiment [7] in a line: NFAT Signaling Pathway (AID 444; active = well fitted curve in either direction with a large enough effect, not every such curve was filed as active;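 note: carbachol stimulus at about its EC50 of 1 µM final; % is set by controls: 0 for no effect and ±100 for the full control effect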). Conditions: Jurkat NFAT-bla M1, carbachol, beta-lactamase ratio, 5 h; at 7.69 µM (top of the series) unless noted. An outline of the steps:
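Jurkat cells carrying an NFAT-driven β-lactamase reporter and co-transfected muscarinic M1 receptor were treated with compound plus carbachol (1 uM final, an EC50 level) for 5 h at 37 °C. CCF4 loading followed for 1 h at RT; 460/530 nm ratio gave %activity.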

The nature of experiment [8]: Stat Signaling Pathway (AID 446; active = well fitted curve in either direction with a large enough effect, not every such curve was filed as active;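 note: ME-180 cervical cancer cells given 40 pM IL-6 alongside compound; SIE-controlled beta-lactamase reporter measured as 460/530 nm FRET emission ratio; % is set by controls: 0 for no effect and ±100 for the full control effect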). The gist of the method:
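Overnight-plated ME-180 cells bearing a STAT Inducible Element beta-lactamase reporter; 5 h co-exposure to compound and 40 pM IL-6; values normalized to 300 pM IL-6 and 125 nM JAK inhibitor controls.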

For experiment [9], the target named is Glucocorticoid receptor (Homo sapiens) (UniProt P04150). As to the kind of experiment: GR-GFP Redistribution (AID 450;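 active = compounds whose dose series gives a full or clear partial fitted curve of increased nuclear translocation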; note: potency is the fitted concentration of half-maximal effect). Conditions: U2OS GR-GFP nuclear translocation, laser cytometry, 2 h.
Chain of Glucocorticoid receptor (Homo sapiens) (P04150 whole entry, looked up): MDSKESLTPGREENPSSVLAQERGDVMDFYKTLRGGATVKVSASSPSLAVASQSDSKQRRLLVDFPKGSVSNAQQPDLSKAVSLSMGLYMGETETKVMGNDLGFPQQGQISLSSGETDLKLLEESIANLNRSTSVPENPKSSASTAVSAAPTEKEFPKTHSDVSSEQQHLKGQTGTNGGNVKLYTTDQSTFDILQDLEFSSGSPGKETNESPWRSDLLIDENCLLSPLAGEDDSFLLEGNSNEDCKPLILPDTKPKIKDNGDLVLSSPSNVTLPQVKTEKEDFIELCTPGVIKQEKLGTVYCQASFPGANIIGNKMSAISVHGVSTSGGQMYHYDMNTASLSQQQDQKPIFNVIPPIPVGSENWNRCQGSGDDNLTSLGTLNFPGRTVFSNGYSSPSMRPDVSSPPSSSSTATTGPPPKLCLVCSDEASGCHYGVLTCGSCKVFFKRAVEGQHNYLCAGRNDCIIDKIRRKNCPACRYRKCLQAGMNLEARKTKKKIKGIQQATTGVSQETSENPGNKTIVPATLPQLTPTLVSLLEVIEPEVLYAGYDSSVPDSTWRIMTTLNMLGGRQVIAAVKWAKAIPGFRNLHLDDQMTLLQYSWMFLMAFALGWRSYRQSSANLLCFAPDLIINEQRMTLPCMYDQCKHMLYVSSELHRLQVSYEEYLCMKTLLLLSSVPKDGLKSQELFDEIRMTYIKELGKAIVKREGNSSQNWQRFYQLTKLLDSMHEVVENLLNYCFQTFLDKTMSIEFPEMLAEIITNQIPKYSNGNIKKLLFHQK
The target in experiment [10] is Tumor susceptibility gene 101 protein (Homo sapiens) (UniProt Q99816). In words: qHTS Assay for Iinhibitors of HIV-1 Budding by Blocking the Interaction of PTAP/TSG101: Hit Validation (AID 651600). Note: potency is the fitted concentration of half-maximal effect; nearly all actives have a fitted effect of over 70% in size. An outline of the steps:
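Measuring PTAP–Tsg101 interaction by FP: protein at 10 uM and fluorescent peptide at 50 nM (final), buffer 10 mM HEPES pH 7.5 with 0.15 M NaCl, 3 mM EDTA, 0.1 mM TCEP, 0.01% Tween 20; 20 min incubation, r.t.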

Unmarked numbers belong to inactive results. Inconclusive results are not listed. The source made the active and inactive calls. Unless noted, calls come from the whole dose curve; as a rule, active = well fitted curve in the direction sought with a large enough effect; inconclusive = small, poorly fitted or top-dose-only effect, or another doubt; inactive = no such curve, though single readings can be large; an effect the other way counts as inactive or inconclusive.

Chain of Rap guanine nucleotide exchange factor 3 (Homo sapiens) (O95398 whole entry, looked up): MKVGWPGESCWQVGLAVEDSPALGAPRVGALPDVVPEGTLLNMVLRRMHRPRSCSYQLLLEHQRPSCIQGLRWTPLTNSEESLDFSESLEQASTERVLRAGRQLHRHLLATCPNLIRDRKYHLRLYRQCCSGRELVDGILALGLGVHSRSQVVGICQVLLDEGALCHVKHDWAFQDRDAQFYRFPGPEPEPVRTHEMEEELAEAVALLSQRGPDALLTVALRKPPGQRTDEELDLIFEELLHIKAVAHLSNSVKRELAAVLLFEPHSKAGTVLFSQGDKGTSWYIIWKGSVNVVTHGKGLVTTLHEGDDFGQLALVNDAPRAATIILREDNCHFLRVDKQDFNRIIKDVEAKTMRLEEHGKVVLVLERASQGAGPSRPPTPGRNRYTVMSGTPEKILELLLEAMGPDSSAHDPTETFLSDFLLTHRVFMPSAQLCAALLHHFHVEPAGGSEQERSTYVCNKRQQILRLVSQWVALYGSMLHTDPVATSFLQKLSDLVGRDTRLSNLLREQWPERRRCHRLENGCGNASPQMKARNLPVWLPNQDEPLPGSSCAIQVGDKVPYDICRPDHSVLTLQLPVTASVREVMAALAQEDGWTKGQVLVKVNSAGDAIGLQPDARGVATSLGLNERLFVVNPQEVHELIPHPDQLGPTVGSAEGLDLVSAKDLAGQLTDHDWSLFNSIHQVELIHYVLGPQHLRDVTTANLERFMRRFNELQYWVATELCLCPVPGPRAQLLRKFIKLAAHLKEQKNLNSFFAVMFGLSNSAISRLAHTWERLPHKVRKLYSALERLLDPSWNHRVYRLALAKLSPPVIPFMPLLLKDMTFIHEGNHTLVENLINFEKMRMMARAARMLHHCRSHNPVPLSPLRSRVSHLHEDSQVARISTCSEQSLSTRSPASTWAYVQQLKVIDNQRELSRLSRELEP
Chain of Rap guanine nucleotide exchange factor 4 (Homo sapiens) (Q8WZA2 whole entry, looked up): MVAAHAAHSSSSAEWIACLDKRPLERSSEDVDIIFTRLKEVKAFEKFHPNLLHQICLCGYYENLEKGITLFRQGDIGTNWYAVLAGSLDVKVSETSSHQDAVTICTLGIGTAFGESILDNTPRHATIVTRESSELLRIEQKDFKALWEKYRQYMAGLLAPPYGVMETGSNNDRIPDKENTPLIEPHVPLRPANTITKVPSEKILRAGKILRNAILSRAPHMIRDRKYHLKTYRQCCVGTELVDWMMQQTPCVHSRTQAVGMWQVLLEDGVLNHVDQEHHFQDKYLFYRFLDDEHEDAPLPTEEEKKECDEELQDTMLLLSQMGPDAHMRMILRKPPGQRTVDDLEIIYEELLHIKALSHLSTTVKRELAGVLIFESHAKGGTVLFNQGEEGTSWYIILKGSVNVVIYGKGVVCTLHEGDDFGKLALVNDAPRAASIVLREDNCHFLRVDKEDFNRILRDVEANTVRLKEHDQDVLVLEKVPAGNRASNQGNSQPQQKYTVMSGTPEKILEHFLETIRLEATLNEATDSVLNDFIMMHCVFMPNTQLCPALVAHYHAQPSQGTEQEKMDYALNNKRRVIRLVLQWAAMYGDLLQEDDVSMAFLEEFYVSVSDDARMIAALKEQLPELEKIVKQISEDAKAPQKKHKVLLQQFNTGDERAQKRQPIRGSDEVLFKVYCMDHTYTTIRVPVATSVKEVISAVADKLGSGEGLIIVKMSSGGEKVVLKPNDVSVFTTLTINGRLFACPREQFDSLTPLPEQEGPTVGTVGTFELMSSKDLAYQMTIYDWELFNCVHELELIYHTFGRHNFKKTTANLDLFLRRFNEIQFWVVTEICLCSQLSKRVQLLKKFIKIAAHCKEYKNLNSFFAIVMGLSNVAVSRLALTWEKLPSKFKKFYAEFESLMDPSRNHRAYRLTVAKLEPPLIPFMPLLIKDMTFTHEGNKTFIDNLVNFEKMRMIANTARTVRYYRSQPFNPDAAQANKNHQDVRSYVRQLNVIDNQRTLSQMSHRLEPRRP
Chain of Tumor susceptibility gene 101 protein (Homo sapiens) (Q99816 whole entry, looked up): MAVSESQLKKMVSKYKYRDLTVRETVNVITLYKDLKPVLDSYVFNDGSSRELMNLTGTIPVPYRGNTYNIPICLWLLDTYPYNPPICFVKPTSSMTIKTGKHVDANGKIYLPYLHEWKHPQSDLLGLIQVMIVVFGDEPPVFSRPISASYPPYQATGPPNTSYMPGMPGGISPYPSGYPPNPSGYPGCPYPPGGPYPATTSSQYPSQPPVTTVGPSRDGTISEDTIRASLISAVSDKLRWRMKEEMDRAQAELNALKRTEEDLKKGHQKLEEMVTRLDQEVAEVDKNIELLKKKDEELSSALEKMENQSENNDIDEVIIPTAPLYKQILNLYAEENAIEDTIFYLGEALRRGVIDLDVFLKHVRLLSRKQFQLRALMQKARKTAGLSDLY

`O=C1c2ccccc2C(Nc2cccnc2)N1Cc1ccccc1Cl` (configuration not stated): the Potency result in experiment [1], in experiment [2], in experiment [3], in experiment [4] and in [5] was “inactive” throughout.
As to `CN(C)c1ccccc1-c1cc(NC=O)c2ncc(-c3cccc(C(F)(F)F)c3)n2c1`, the Potency in experiment [1] is 47.8 µM (active). For the same compound, the Potency entry in [2], in experiment [3], in experiment [4] and in experiment [5] was “inactive” throughout.
On to `CC(=O)NC(c1cccc(F)c1)c1nc(-c2cccs2)cs1` (configuration not stated), for which the Potency result in [1], in [2], in experiment [3], in experiment [4] and in experiment [5] was “inactive” each time.
In the case of `COc1ccc(C(=O)c2ccc(Cl)cc2)c(OC)c1OC`, the Potency entry in experiment [1] and in experiment [2] was “inactive” throughout. For the same compound, the activation in [3] was 6.47% [at 17.1 µM, percent relative to cAMP agonist control]; in [5], 6.99% [at 30.8 µM]. Moreover, the activity change, negative = inhibition in experiment [4] is -1.07% [at 30.8 µM].
With `Cc1onc(-c2ccccc2)c1C(=O)N1CCc2ccccc21`, the Potency result in [1] and in experiment [2] was “inactive” in each case. The activation in experiment [3] was 1.91% [at 17.1 µM, percent relative to cAMP agonist control]; in [5], 18.4% [at 30.8 µM]. The activity change, negative = inhibition in [4] was -17.7% [at 30.8 µM].
For the compound `O=S(=O)(Nc1ccc(C(O)(C(F)(F)F)C(F)(F)F)cc1)c1ccc(Cl)c2nonc12`, the Potency in [1] was 42.6 µM (active). Besides, the Potency entry in experiment [2], in experiment [3], in experiment [4] and in experiment [5] was “inactive” in each case.
For the compound `COc1ccc(C(=O)n2c(-c3ccco3)nc3ccccc32)cc1`, the Potency result in experiment [1] and in [2] was “inactive” each time. Also, the activation in experiment [3] was 7.17% [at 17.1 µM, percent relative to cAMP agonist control]; in experiment [5], 10% [at 30.8 µM]. For the same compound, the activity change, negative = inhibition in experiment [4] was -27.8% [at 30.8 µM].
On to `CCOc1ccccc1OCC(=O)Nc1cc(S(=O)(=O)N2CCCCC2)ccc1N1CCN(CC)CC1`, for which the Potency result in [1], in [2], in [3], in [4] and in experiment [5] was “inactive” in each case.
`O=C(c1ccccc1)c1cccc2ccccc12`: the Potency entry in [1] and in experiment [2] was “inactive” in each case. Besides, the activation was 6.02% [at 17.1 µM, percent relative to cAMP agonist control] in experiment [3] and 19% [at 30.8 µM] in experiment [5]. For the same compound, in experiment [4], the activity change, negative = inhibition is -2.88% [at 30.8 µM].
With `CSCCC(NS(=O)(=O)c1ccc2c(c1)oc(=O)n2C)C(=O)NC1CCCCC1` (configuration not stated), the Potency entry in [1], in experiment [2], in experiment [3], in experiment [4] and in experiment [5] was “inactive” each time.
With `Cc1cc(=O)oc2cc(NC(=O)C(C)Oc3ccccc3)ccc12` (configuration not stated), the Potency entry in [1], in experiment [2], in experiment [3], in experiment [4] and in [5] was “inactive” each time.
As for `CNC(=O)c1ccc2snnc2c1`, the Potency entry in [1], in experiment [2], in experiment [3], in experiment [4] and in experiment [5] was “inactive” throughout.
Take `CC(C)(C(=O)N1CCC1(C)C(=O)NS(=O)(=O)c1cccc(Cl)c1)c1ccccc1` (configuration not stated): the Potency in experiment [1] is 75.7 µM (active). The Potency result in experiment [2], in [3], in [4] and in experiment [5] was “inactive” in each case.
Regarding `O=C(CN1C(=O)NC2(CCCC2)C1=O)Nc1nc2c(F)cc(F)cc2s1`, the Potency entry in experiment [1], in experiment [2], in experiment [3], in [4] and in experiment [5] was “inactive” in each case.
For the compound `CCOC(=O)N/N=C/c1ccc(OCCSc2ccc(Cl)cc2)c(OC)c1`, the activity, negative = inhibition in [1] was -73.5% (active). Moreover, the Potency entry in [2], in experiment [3], in experiment [4] and in [5] was “inactive” each time.
Turning to `O=C1CC(=O)Nc2cc(S(=O)(=O)Nc3ccc(Cl)c(C(F)(F)F)c3)ccc2N1`, the Potency entry in [1], in experiment [2], in experiment [3], in experiment [4] and in [5] was “inactive” in each case.
Take `COCCn1c(SCc2ccccc2F)nc2ccccc2c1=O`: the Potency entry in [1] and in experiment [2] was “inactive” in each case. Besides, the activation in experiment [3] was 4.59% [at 17.1 µM, percent relative to cAMP agonist control]; in experiment [5], 12.3% [at 30.8 µM]. Further, the activity change, negative = inhibition in [4] was -6.24% [at 30.8 µM].
On to `O=C(NCc1ccc(F)cc1)c1cccc2c1C(=O)c1ccc(N3CCOCC3)cc1S2(=O)=O`, for which, in experiment [1], the Potency entry was “inactive”. For the same compound, the Potency in experiment [2] was 56.2 µM (active); in [3], 89.1 µM (active); in [5] it was 56.2 µM (active).
For the compound `O=C(/C=N/O)NCCCN1CCOCC1`, the activity change, negative = inhibition was -1.51% [at 17.2 µM] in experiment [6] and 14.3% [at 17.2 µM] in experiment [7]. Further, in experiment [8], the compound was called inactive. Moreover, the Potency in [9] is above 20.6 µM. The Potency result in [1], in [2], in [3] and in [4] was “inactive” throughout.
For the compound `Oc1ccc(/C=N/Nc2ncnc3nc[nH]c23)cc1`, the Potency entry in experiment [1] and in experiment [2] was “inactive” throughout. The activation in experiment [3] was -0.35% [at 17.1 µM, percent relative to cAMP agonist control]; in experiment [5] it was 4.78% [at 30.8 µM]. Moreover, the activity change, negative = inhibition in experiment [4] was 4.9% [at 30.8 µM].
As for `Oc1[nH]c2ccc(Br)cc2c1N=Nc1ccc(F)cc1`, the Potency was 10.3 µM (active) in [10], 84.9 µM (active) in [1] and 70.8 µM (active) in experiment [4]. Moreover, the Potency entry in [2], in experiment [3] and in experiment [5] was “inactive” in each case.
In the case of `CC(C)(C)NC(=O)C(c1ccc(C(F)(F)F)cc1)n1c(=O)c(-c2ccco2)nc2ccccc21` (configuration not stated), the Potency in [1] was 75.7 µM (active). In addition, the Potency result in experiment [2], in experiment [3] and in [5] was “inactive” throughout.
